# Experimental data: PubChem BioAssay (NCATS)
# Where “and” joins values, the source holds several entries; their conditions need not be identical. Equal values may be shown once. Unmarked numbers belong to inactive results. Records with an inconclusive call do not appear. A call without a number means that no potency is given here. Calls of active or inactive are those of the source. Unless noted, calls follow the shape of the dose curve; as a rule, active = well fitted curve in either direction with a large enough effect (not every such curve was filed as active); inconclusive = small, poorly fitted or top-dose-only effect, or another doubt; inactive = flat fitted curve, though single readings scatter.
# Legend:
# [1] = AP1 Signaling Pathway (AID 357); conditions: ME-180 AP-1-bla reporter, EGF-induced, beta-lactamase ratio, 5 h; at 7.69 µM (top of the series) unless noted;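 also: ME-180 reporter cells stimulated with EGF at its EC50 level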
# Summary of the method: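 AP-1-bla ME-180 cells, Opti-MEM + 0.5% dialyzed FBS, plated overnight 37 °C. Cpd titration + EC50 EGF, 5 h 37 °C. CCF4 2.5 h RT; ex 405, em 460/530 ratio → %activity, AC50.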
# [2] = target: Cytochrome P450 1A2 (Homo sapiens) (UniProt P05177); experiment: p450-cyp1a2 (AID 410; calls by dose curve; also: potency is read from the fitted curve at half-maximal effect)
# Summary of the method: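 Human CYP1A2 (20nM) demethylated Luciferin-ME at its Km (100uM) in 100mM KPO4. After 10 min compound preincubation, NADPH regeneration ran the reaction 60 min at room temperature. Luciferin was read by luminescence, normalized to 57 uM furafylline.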
# [3] = NFAT Signaling Pathway (AID 444); conditions: Jurkat NFAT-bla M1, carbachol, beta-lactamase ratio, 5 h; at 7.69 µM (top of the series) unless noted;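 also: carbachol stimulus at about its EC50 of 1 µM final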
# Summary of the method: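 Jurkat cells carrying an NFAT-driven β-lactamase reporter and co-transfected muscarinic M1 receptor were treated with compound plus carbachol (1 uM final, an EC50 level) for 5 h at 37 °C. CCF4 loading followed for 1 h at RT; 460/530 nm ratio gave %activity.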
# [4] = Stat Signaling Pathway (AID 446); conditions: ME-180 SIE beta-lactamase reporter, IL-6 stimulated, 5 h; at 7.69 µM (top of the series) unless noted;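 also: ME-180 cervical cancer cells given 40 pM IL-6 alongside compound; SIE-controlled beta-lactamase reporter measured as 460/530 nm FRET emission ratio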
# Summary of the method: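 IL-6/STAT signaling read in ME-180 cells via an SIE beta-lactamase reporter. Stimulus was 40 pM IL-6 (its AC50) for 5 hrs, so both activation and inhibition register.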
# [5] = target: Glucocorticoid receptor (Homo sapiens) (UniProt P04150); experiment: GR-GFP Redistribution (AID 450;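 active = compounds whose dose series gives a full or clear partial fitted curve of increased nuclear translocation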; also: potency is read from the fitted curve at half-maximal effect); conditions: U2OS GR-GFP nuclear translocation, laser cytometry, 2 h
# [6] = target: Glucocorticoid receptor (Homo sapiens) (UniProt P04150); experiment: GR-EFC Redistribution (AID 451; calls by dose curve; also: potency is read from the fitted curve at half-maximal effect); conditions: CHO-K1 GR-EFC translocation, beta-gal luminescence, 2 h
# Summary of the method: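 CHO-K1 cells stably expressing nuclear-localized β-gal enzyme acceptor and GR fused C-terminally to the enzyme donor fragment; ligand-driven nuclear translocation restores β-gal by complementation. Compounds titrated up to 46 uM final, 2 h at 37 °C; luminescence read.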
# [7] = target: 3',5'-cyclic-AMP phosphodiesterase 4B (Homo sapiens) (UniProt Q07343); experiment: qHTS Assay for Inhibitors of PDE-IV (AID 607; active = well fitted activation curve with a large enough effect in the main read-out, with a control signal flat, not every such curve was filed as active)
# Summary of the method: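 Live HEK293 cells with a modified cyclic nucleotide-gated (CNG) channel report intracellular cAMP via membrane-potential dye fluorescence (ex 535/em 590 nm). Endogenous PDE-IV was targeted. Compounds were tested at up to 22.9 uM final; RO 20-1724 100 uM served as control.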
# [8] = target: Cytochrome P450 2C9 (Homo sapiens) (UniProt P11712); experiment: qHTS Assay for Inhibitors and Substrates of Cytochrome P450 2C9 (AID 883; active = well fitted curve in the direction sought with a large enough effect; an effect the other way counts as inactive or inconclusive; also: nearly all actives have a fitted effect of over 60% in size)
# Summary of the method: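 CYP2C9 deoxyluciferin hydroxylation, 37C, 60 min with NADPH regeneration; 10nM enzyme, 100uM Luciferin-H (KM). Glo detection reagent stopped reaction; luminescence normalized to sulphaphenazole (57uM) full inhibition.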
# [9] = target: Cytochrome P450 2D6 (Homo sapiens) (UniProt P10635); experiment: qHTS Assay for Inhibitors and Substrates of Cytochrome P450 2D6 (AID 891; active = well fitted curve in the direction sought with a large enough effect; an effect the other way counts as inactive or inconclusive;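 also: luciferin methyl ether substrate demethylated by CYP2D6 with NADPH regeneration; nearly all actives have a fitted effect of over 60% in size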)
# Summary of the method: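 Human CYP2D6 (5 nM) with 30 uM Luciferin-ME EGE (at Km) in 100 mM KPO4, compound preincubated 10 min, then NADPH regeneration system for 60 min at room temperature. Luciferin read by luminescence; normalized to 1.43 uM quinidine.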
# [10] = target: Cytochrome P450 2C19 (Homo sapiens) (UniProt P33261); experiment: qHTS Assay for Inhibitors and Substrates of Cytochrome P450 2C19 (AID 899; active = well fitted curve in the direction sought with a large enough effect; an effect the other way counts as inactive or inconclusive; also: nearly all actives have a fitted effect of over 60% in size)
# Summary of the method: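 In 50mM KPO4, the reaction held 5nM enzyme and KM-level (10uM) Luciferin-H EGE; it ran 60 min at 37C after NADPH regeneration and a 10 min compound preincubation. Luminescence values were scaled to 57uM ketoconazole as complete inhibition.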
# [11] = target: Guanine nucleotide-binding protein G(i) subunit alpha-1 (Homo sapiens) (UniProt P63096); experiment: qHTS Assay for Inhibitors of RGS12 GoLoco Motif Activity (Green Fluorophore) (AID 879; active = well fitted curve in the direction sought with a large enough effect; an effect the other way counts as inactive or inconclusive;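 also: negative values mean loss of peptide binding seen as reduced polarization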)
# Summary of the method: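 Fluorescence polarization assay: 50 nM Gαi1 with 10 nM FITC-labeled RGS12 GoLoco peptide in 10 mM Tris pH 7.5, 150 mM NaCl, 0.1 mM GDP, 0.05% NP40, 10 min at room temperature with compound.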
# [12] = qHTS Assay for Identification of Small Molecule Agonists for Thrombopoietin (TPO) Signaling Pathway (AID 917; active = well fitted curve in the direction sought with a large enough effect; an effect the other way counts as inactive or inconclusive)
# Summary of the method: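 Activators of TPO signaling were sought in murine Ba/F3 cells transfected with the human receptor, using a luciferase gene driven by the Glycoprotein IIb promoter; 24-hr compound exposure at 37 C alongside 26 pM TPO, in IL-3-free medium.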
# [13] = target: Muscarinic acetylcholine receptor M1 (Rattus norvegicus) (UniProt P08482); experiment: qHTS Assay for Antagonists of Acetylcholine Muscarinic M1 Receptor: Measurement of IP-One Response (AID 944; active = well fitted curve in the direction sought with a large enough effect; an effect the other way counts as inactive or inconclusive; also: nearly all actives have a fitted effect of over 75% in size)
# Summary of the method: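 CHO cells expressing rat M1 receptor, recovered overnight, were pre-incubated 10 min with compound, then stimulated 30 min with carbachol at EC80 (200 nM) in LiCl-containing buffer, pH 7.4. IP1 accumulation was read by HTRF (620/665 nm).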
# [14] = target: Pyruvate kinase (Leishmania mexicana) (UniProt Q27686); experiment: qHTS Validation Assay for Inhibitors of Leishmania Mexicana Pyruvate Kinase (AID 945; active = well fitted curve in the direction sought with a large enough effect; an effect the other way counts as inactive or inconclusive)
# Summary of the method: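 qHTS eight-point titrations against 0.2 nM LmPYK (E451W) in imidazole buffer pH 7.2 with 0.5 mM PEP, 0.1 mM ADP; 1 h, room temperature. Readout: PKLight luminescence, normalized to neutral DMSO wells.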
# [15] = target: Pyruvate kinase PKM (Homo sapiens) (UniProt P14618); experiment: qHTS Assay for Activators of Human Muscle Pyruvate Kinase (AID 954; active = well fitted curve in the direction sought with a large enough effect, not every such curve was filed as active)
# Summary of the method: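 Enzyme was run at intermediate activity so both inhibitors and activators could be detected. ATP formed from ADP and PEP by 0.1 nM human PKM2 during a 1 h room-temperature incubation was quantified by coupled luciferase luminescence.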
# [16] = target: Alpha-galactosidase A (Homo sapiens) (UniProt P06280); experiment: Counterscreen for Glucocerebrosidase Inhibitors: qHTS Assay for Human alpha-Galactosidase at pH 4.5 (AID 992; active = well fitted curve in the direction sought with a large enough effect; an effect the other way counts as inactive or inconclusive)
# Summary of the method: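 Read-out is 4-methylumbelliferone fluorescence (365 nm excitation, 440 nm emission) after a pH 10 NaOH/glycine stop. Reactions held 2 nM enzyme and 80 uM substrate at pH 4.5 for 20 min at room temperature.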
# [17] = target: alpha-glucosidase (Oryza sativa, rice) (UniProt Q653V4); experiment: Counterscreen for Glucocerebrosidase Inhibitors: qHTS Assay for Rice alpha-Glucosidase at pH 5.0 (AID 997; active = well fitted curve in the direction sought with a large enough effect; an effect the other way counts as inactive or inconclusive)
# Summary of the method: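 Rice alpha-glucosidase (4 nM final) with 400 uM 4-methylumbelliferyl-alpha-D-glucopyranoside in citrate buffer pH 5.0, 20 min at room temperature, stopped at pH 10; fluorescence 365/440 nm, compounds 0.7 nM–77 uM, AC50 from Hill fits.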
# [18] = target: Mitogen-activated protein kinase 10 (Mus musculus) (UniProt Q61831); experiment: JNK3 AlphaScreen Assay (AID 530);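 also: kinase came from lysate of stimulated human HepG2 cells; signal reports phosphorylation of biotinylated GST-cJun 1-79 at Ser73 with 10 µM ATP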
# Summary of the method: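 JNK3 came from HepG2 lysates pre-activated with IL-1beta and TNF-alpha and phosphorylated biotinylated GST-cJun (1-79) at 10 uM ATP, pH 7.6, room temperature. Compounds were titrated. AlphaScreen signal used anti-phospho-cJun (Ser73) antibody.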
# [19] = target: Muscarinic acetylcholine receptor M1 (Rattus norvegicus) (UniProt P08482); experiment: qHTS Assay for Antagonists of Acetylcholine Muscarinic M1 Receptor: Kinetic Measurement of Intracellular Calcium Response (AID 943; active = well fitted curve in the direction sought with a large enough effect; an effect the other way counts as inactive or inconclusive;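 also: Fluo-4 calcium signal as peak divided by basal fluorescence over 4 min; nearly all actives have a fitted effect of over 75% in size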)
# Summary of the method: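 CHO cells stably expressing rat M1 were loaded with no-wash Fluo-4 dye for 1 h at 37C, pre-incubated 10 min with compound, then challenged with EC80 carbachol (100 nM final); kinetic calcium read 4 min, peak/basal ratio.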
# [20] = qHTS Assay for Identification of Small Molecule Agonists for Hypoxia Response Element Signaling Pathway (AID 914; active = well fitted activation curve with a large enough effect in the signal ratio, with a control signal flat, not every such curve was filed as active; the % refers to the signal ratio); conditions: ME-180 (cervical carcinoma) HRE-bla reporter, beta-lactamase ratio, CoCl2, 17 h; activation: hits give high values
# Summary of the method: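 Positive modulation of EC50 CoCl2-induced hypoxia response element signaling is measured in ME-180 cells with a beta-lactamase reporter. Compounds are titrated, incubation runs 17 hours, and %Activity derives from the blue/green ratio.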
# [21] = target: Cytochrome P450 3A4 (Homo sapiens) (UniProt P08684); experiment: qHTS Assay for Activators of Cytochrome P450 3A4 (AID 885; active = well fitted curve in the direction sought with a large enough effect; an effect the other way counts as inactive or inconclusive; also: nearly all actives have a fitted effect of over 65% in size)
# Summary of the method: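 Quantitative HTS format: compounds preincubated with 20nM human CYP3A4 and Luciferin-PPXE substrate at KM, reaction started by NADPH regeneration, stopped after 60 min, luciferase luminescence read 20 min later.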
# Chain of Pyruvate kinase PKM (Homo sapiens) (P14618 whole entry, looked up): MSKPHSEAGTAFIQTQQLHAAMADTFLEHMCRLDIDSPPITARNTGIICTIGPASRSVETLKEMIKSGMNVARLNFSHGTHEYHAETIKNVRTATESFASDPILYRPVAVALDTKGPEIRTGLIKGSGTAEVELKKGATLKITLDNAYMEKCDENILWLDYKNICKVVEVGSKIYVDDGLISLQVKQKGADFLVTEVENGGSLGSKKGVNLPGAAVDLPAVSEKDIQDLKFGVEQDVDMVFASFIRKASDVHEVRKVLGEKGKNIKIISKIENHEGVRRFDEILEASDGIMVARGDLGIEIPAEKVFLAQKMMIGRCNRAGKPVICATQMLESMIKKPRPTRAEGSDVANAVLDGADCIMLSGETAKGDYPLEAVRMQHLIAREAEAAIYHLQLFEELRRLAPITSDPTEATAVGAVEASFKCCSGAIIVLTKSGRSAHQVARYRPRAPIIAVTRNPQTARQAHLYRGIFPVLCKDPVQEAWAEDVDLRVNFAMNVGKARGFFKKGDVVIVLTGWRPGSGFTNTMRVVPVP
# Chain of Cytochrome P450 2D6 (Homo sapiens) (P10635 whole entry, looked up): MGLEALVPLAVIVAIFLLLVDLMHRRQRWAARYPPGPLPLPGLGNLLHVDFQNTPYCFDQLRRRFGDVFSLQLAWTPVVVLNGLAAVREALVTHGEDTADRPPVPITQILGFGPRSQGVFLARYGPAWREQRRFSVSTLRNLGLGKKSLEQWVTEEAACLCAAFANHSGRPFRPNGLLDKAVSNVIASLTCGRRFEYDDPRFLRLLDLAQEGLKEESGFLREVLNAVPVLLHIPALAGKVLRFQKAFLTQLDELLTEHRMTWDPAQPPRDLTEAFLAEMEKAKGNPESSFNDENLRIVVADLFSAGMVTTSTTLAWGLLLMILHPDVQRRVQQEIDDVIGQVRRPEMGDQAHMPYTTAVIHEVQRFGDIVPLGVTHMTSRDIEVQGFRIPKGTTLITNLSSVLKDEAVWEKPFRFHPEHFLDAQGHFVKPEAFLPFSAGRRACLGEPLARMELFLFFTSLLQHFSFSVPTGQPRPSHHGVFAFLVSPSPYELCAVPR
# Chain of Alpha-galactosidase A (Homo sapiens) (P06280 whole entry, looked up): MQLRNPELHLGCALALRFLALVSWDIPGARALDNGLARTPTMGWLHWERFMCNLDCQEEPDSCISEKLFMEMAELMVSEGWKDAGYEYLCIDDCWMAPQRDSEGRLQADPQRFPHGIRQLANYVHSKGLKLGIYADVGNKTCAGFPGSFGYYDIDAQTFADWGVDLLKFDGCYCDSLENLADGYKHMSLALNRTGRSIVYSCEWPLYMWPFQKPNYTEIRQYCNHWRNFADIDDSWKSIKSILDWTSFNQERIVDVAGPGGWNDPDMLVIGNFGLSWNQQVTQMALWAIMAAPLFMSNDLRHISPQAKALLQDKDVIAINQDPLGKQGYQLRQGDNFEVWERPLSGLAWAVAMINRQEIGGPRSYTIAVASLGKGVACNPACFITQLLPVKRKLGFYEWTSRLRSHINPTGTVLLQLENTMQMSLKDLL
# Chain of Muscarinic acetylcholine receptor M1 (Rattus norvegicus) (P08482 whole entry, looked up): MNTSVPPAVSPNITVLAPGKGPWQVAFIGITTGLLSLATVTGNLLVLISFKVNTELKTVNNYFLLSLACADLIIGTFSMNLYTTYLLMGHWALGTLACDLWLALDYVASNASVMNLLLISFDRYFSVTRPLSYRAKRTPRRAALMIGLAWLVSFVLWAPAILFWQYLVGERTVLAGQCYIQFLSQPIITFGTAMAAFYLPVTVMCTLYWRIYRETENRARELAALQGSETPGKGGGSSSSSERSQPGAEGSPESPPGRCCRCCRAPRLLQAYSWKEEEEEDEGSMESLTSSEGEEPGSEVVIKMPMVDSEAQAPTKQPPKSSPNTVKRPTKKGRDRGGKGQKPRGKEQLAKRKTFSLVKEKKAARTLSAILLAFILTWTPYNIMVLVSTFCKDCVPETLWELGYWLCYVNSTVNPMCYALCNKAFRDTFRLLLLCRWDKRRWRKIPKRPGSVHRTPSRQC
# Chain of Cytochrome P450 1A2 (Homo sapiens) (P05177 whole entry, looked up): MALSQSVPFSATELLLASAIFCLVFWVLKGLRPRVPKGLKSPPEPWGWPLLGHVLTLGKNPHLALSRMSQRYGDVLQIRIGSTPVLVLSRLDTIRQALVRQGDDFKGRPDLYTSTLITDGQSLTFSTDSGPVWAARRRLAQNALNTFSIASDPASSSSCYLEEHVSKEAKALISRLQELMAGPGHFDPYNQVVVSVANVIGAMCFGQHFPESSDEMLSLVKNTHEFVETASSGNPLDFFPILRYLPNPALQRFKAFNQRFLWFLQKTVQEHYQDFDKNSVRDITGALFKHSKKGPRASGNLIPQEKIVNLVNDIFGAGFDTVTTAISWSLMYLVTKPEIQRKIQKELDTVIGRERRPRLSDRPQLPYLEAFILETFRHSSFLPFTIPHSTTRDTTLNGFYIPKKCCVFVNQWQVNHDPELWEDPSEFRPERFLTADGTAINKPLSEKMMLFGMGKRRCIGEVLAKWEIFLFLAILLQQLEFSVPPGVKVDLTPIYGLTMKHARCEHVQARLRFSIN
# Chain of Cytochrome P450 2C19 (Homo sapiens) (P33261 whole entry, looked up): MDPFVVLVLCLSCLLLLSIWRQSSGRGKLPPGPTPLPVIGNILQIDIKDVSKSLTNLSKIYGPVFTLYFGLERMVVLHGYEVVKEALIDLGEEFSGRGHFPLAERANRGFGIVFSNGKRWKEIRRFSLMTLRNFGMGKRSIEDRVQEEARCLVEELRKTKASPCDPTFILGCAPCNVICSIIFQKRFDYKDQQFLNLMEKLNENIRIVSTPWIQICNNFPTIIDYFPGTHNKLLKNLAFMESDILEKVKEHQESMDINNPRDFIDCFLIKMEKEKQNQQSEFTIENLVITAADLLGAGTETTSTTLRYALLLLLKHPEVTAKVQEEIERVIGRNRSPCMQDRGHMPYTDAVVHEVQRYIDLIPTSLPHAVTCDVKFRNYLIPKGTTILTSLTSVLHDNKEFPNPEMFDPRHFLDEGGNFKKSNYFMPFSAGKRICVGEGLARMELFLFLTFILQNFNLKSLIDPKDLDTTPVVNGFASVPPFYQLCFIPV
# Chain of Glucocorticoid receptor (Homo sapiens) (P04150 whole entry, looked up, the tested form may be a part): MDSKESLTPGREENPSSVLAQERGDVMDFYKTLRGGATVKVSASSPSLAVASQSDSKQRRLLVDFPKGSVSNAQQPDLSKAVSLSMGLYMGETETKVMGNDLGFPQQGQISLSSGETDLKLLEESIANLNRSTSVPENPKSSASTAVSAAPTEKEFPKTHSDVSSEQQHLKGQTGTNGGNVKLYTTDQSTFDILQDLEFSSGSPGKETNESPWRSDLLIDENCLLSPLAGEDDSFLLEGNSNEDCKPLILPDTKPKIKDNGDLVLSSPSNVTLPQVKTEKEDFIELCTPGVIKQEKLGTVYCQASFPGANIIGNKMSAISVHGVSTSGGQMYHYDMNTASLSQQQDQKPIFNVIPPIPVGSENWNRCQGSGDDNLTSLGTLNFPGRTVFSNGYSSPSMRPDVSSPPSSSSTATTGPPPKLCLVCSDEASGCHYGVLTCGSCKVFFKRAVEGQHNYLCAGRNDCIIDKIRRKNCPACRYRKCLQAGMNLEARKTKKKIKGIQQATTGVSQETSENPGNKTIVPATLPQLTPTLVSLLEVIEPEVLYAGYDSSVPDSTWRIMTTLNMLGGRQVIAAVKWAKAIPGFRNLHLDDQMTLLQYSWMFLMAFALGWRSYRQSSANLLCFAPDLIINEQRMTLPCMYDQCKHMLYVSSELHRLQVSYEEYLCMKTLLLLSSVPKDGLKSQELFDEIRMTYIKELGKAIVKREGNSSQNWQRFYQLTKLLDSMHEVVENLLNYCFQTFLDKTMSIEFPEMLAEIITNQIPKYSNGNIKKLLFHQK
# Chain of 3',5'-cyclic-AMP phosphodiesterase 4B (Homo sapiens) (Q07343 whole entry, looked up): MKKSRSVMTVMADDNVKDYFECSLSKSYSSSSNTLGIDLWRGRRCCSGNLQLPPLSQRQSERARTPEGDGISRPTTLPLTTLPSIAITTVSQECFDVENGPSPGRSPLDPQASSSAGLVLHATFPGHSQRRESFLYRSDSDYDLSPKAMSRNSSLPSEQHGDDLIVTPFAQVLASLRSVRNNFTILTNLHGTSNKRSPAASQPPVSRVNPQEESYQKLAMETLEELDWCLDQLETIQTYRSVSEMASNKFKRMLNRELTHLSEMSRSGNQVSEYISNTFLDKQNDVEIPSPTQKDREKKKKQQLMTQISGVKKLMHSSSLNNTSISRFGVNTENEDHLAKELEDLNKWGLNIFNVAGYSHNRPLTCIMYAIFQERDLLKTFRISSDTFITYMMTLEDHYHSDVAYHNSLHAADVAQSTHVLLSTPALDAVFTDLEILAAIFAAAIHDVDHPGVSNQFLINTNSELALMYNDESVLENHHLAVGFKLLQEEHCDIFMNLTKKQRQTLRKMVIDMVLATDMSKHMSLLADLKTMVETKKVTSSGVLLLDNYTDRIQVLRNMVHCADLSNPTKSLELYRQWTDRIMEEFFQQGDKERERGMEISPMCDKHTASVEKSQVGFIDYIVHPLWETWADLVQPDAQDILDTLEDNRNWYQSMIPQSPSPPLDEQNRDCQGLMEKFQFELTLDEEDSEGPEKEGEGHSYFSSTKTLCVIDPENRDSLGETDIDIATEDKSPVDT
# Chain of Guanine nucleotide-binding protein G(i) subunit alpha-1 (Homo sapiens) (P63096 whole entry, looked up): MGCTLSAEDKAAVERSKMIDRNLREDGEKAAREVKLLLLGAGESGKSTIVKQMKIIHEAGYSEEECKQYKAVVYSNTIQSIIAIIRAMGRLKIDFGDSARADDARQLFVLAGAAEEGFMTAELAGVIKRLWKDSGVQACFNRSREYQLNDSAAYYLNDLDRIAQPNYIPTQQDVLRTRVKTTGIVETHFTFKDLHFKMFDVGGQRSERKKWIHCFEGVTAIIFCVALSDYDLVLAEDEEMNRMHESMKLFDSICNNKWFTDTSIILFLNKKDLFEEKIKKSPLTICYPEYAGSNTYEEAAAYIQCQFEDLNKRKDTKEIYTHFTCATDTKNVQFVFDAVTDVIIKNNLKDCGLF
structure (smiles),measurement,setting,value
NC(N)=NCCSSCCN=C(N)N,"activity change, negative = inhibition",[1],-8.04% [at 38 µM]
same,Potency,[2],inactive
same,"activity change, negative = inhibition",[3],-8.54% [at 38 µM]
same,"activity, negative = inhibition",[4],-24.3% [at 38 µM]
same,Potency,[5],> 46 µM
same,Potency,[6],> 46 µM
same,Potency,[7],inactive
same,Potency,[8],inactive
same,Potency,[9],inactive
same,Potency,[10],inactive
OC[C@@H]1O[C@H](O)[C@@H](Cl)[C@H](O)[C@@H]1O,"activity change, negative = inhibition",[1],-0.164% [at 38 µM]
same,Potency,[2],inactive
same,"activity change, negative = inhibition",[3],4.5% [at 38 µM]
same,"activity, negative = inhibition",[4],14% [at 38 µM]
same,Potency,[5],> 46 µM
same,Potency,[6],> 46 µM
same,Potency,[7],inactive
same,outcome,[11],inactive
same,outcome,[12],inactive
same,Potency,[13],inactive
same,outcome,[14],inactive
same,outcome,[15],inactive
same,outcome,[16],inactive
same,Potency,[17],inactive
CC[N+](C)(CC)CCN1C(=O)c2ccccc2S1(=O)=O,"activity change, negative = inhibition",[1],7.73%
same,Potency,[2],inactive
same,"activity change, negative = inhibition",[3],6.78%
same,"activity, negative = inhibition",[4],-3.07%
same,Potency,[5],> 46 µM
same,Potency,[6],> 9.22 µM
same,Potency,[18],inactive
same,Potency,[7],inactive
same,Potency,[10],inactive
O=C(O)[C@H]1C[C@H](C(=O)O)N1,"activity change, negative = inhibition",[1],-0.354% [at 38 µM] and 2.92% [at 38 µM]
same,Potency,[2],inactive
same,"activity change, negative = inhibition",[3],3.19% [at 38 µM] and 0.467% [at 38 µM]
same,"activity, negative = inhibition",[4],-10.2% [at 38 µM]
same,Potency,[5],> 46 µM
same,Potency,[6],> 46 µM
same,Potency,[7],inactive
same,outcome,[11],inactive
same,Potency,[8],inactive
same,Potency,[9],inactive
same,Potency,[10],inactive
same,outcome,[12],inactive
same,Potency,[19],inactive
same,Potency,[13],inactive
same,outcome,[14],inactive
same,outcome,[15],inactive
same,outcome,[16],inactive
same,Potency,[17],inactive
CC[C@@H]1CN2CCc3cc(OC)c(OC)cc3[C@H]2C[C@@H]1C[C@@H]1NCCc2cc(OC)c(OC)cc21,"activity change, negative = inhibition",[1],-110% [at 38 µM] (active)
same,Potency,[2],inactive
same,"activity change, negative = inhibition",[3],-112% [at 38 µM] (active)
same,"activity, negative = inhibition",[4],-52.6% [at 38 µM] (active)
same,Potency,[5],> 46 µM
same,Potency,[6],> 46 µM
same,Potency,[13],inactive
same,outcome,[15],inactive
same,outcome,[16],inactive
same,Potency,[17],inactive
C=C1CC[C@H](O)C/C1=C/C=C1\CCC[C@]2(C)[C@H]1CC[C@H]2[C@@H](C)CCCC(C)C,"activity change, negative = inhibition",[1],-6.4% [at 17.2 µM]
same,Potency,[2],inactive
same,"activity change, negative = inhibition",[3],8.22% [at 17.2 µM]
same,"activity, negative = inhibition",[4],-9.36% [at 17.2 µM]
same,Potency,[5],> 20.6 µM
same,Potency,[6],> 20.6 µM
same,Potency,[18],inactive
same,Potency,[7],inactive
same,activation,[20],-0.192%
COc1ncc2nc(-c3cc(F)cc(F)c3)c(=O)n(C3CC3)c2n1,"activity change, negative = inhibition",[1],5.87%
same,Potency,[2],1.58 µM (active)
same,"activity change, negative = inhibition",[3],-2%
same,"activity, negative = inhibition",[4],-19.2%
same,Potency,[5],> 9.22 µM
same,Potency,[6],> 46 µM
same,Potency,[18],inactive
same,Potency,[7],inactive
same,Potency,[21],inactive
